The results in this text go back to PubChem BioAssay AID1851 (National Center for Advancing Translational Sciences (NCATS), 2009).

The whole screen tested about 16,000 compounds, of which about 5,700 (36%) were called active. Roughly 24% stayed inconclusive and do not appear here. The list shows a part of the results. A number with no mark means an inactive call. Calls come from the whole dose curve; as a rule, active = well fitted curve in the direction sought with a large enough effect; inconclusive = small, poorly fitted or top-dose-only effect, or effect the other way; inactive = no such curve, though single readings can be large or run the other way.
% is set by controls: 0 for no effect and ±100 for the full control effect.

Sequence of Cytochrome P450 1A2 (Homo sapiens) (P05177 whole entry, looked up): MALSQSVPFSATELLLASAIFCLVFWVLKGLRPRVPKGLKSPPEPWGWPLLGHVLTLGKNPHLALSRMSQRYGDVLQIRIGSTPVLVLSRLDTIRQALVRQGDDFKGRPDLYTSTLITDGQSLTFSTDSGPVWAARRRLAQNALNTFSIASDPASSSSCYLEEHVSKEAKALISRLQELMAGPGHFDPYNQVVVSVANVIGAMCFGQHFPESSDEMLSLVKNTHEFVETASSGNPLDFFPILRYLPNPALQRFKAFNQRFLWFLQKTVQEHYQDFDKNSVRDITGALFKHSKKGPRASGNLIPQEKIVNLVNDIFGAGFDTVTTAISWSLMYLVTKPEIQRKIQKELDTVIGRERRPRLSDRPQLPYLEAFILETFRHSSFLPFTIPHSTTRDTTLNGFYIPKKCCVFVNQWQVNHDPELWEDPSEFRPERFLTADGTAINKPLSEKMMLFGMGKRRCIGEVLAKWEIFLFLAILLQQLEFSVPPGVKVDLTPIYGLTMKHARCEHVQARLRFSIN

This experiment addresses Cytochrome P450 1A2 (Homo sapiens) (UniProt P05177). The experiment is described as follows: Cytochrome panel assay with activity outcomes. The following applies: recombinant CYP, pro-luciferin dealkylation, luminescence, p450-cyp1a2; series mostly up to 57.1 µM; activity, negative = inhibition: at the top concentration.
One may read the AC50 as the concentration at which the activity in the assay is half-maximal. With `Brc1ccc(-c2nnc(-c3ccccc3)c(N3CCSCC3)n2)cc1`, the concentration at half-maximal activity (AC50) was 1.26 µM (active).
Take `COc1ccccc1CNc1ncncc1-c1ccccc1C(F)(F)F`: the AC50 was 15.8 µM (active).
For the molecule `Clc1ccc(Cn2c(-c3cccnc3Cl)nc3ccccc32)c(Cl)c1`, the AC50 was 12.6 µM (active).
As for `CCNc1ncc2nc(-c3cccs3)c(=O)n(CCc3ccccc3)c2n1`, the AC50 is 10 µM (active).
As to `CCc1cc2c(nc1CC)CCN(CC/C(C)=N/OC[C@@H](O)[C@@H]1O[C@@H]3OC(C)(C)O[C@@H]3[C@H]1O)C2`, the “activity, negative = inhibition” value was -14.1% [at 11.4 µM].
Regarding `COc1ccc(S(N)(=O)=O)cc1C(=O)NCCCN1CCN(c2cccc(Cl)c2)CC1`, the “activity, negative = inhibition” value is -15%.
`Cc1ccc(N(C(=O)c2csnn2)C(C(=O)NC(C)(C)C)c2cccs2)cc1` (stereo not drawn): the “activity, negative = inhibition” value is 1.9%.
Still for that read-out and setting: for `O=c1c(C=Nc2ccc(Oc3ccccc3)cc2)c[nH]n1-c1cccc(Cl)n1` the value was -27.8%; for `COc1cccc(Cn2c(=O)c(-c3ccccc3)nc3cnc(N4CCN(C)CC4)nc32)c1`, -20.3%.
Regarding `CCN1C(=O)[C@H]2[C@H]3[C@H](O)[C@H](O)C/C(=N/OC[C@@H](O)COCc4ccco4)[C@@H]3CC[C@@H]2C1=O`, the activity, negative = inhibition is -5.56% [at 11.4 µM].
For the molecule `CC1(C)CC(=O)C(C=NCCN2CCN(C(=S)Nc3ccc(F)cc3)CC2)=C(O)C1`, the “activity, negative = inhibition” value was -8.42%.
With `Cc1cnc(CNc2ccnc(-c3cccc(C#N)c3)n2)cn1`, the half-maximal activity concentration (AC50) was 1.26 µM (active).
On the same count and under the same terms, for `COc1ccc2[nH]cc(CCNc3ccnc(-c4cccnc4)n3)c2c1` the value was 0.251 µM (active).
As to `Clc1ccccc1-c1nc(N2CCNCC2)c2ccccc2n1`, the AC50 is 2.51 µM (active).
Regarding `O=C(Nc1ccc2c(c1)OCCO2)c1cc2sccc2n1Cc1ccc(F)cc1`, the concentration at half-maximal activity (AC50) was 4.47 µM (active).
With `COCC(=O)N1CCC2(CCN(Cc3ccncc3)CC2)CC1`, the concentration at half-maximal activity (AC50) was 10 µM (active).
As for `O=C(CSc1nnc(Cn2nnc3ccccc32)o1)Nc1cccc(Cl)c1`, the concentration at half-maximal activity (AC50) is 12.6 µM (active).
Regarding `COc1ccccc1CN1CCCC2(CCN(C(=O)c3csnn3)CC2)C1`, the “activity, negative = inhibition” value was -22.1%.
Consider `COc1ccc(C(=O)NNC(=S)NC(=O)c2ccco2)cc1`, for which the “activity, negative = inhibition” value is -16.2%.
As for `Cc1cc2ccccc2c(=O)n1CC(=O)NCC(=O)N1CCCC1`, the “activity, negative = inhibition” value is -2.57%.
For the molecule `COc1ccc(CO/N=C/c2c(C)[nH]c(=O)[nH]c2=O)cc1`, the AC50 is 22.4 µM (active).
Turning to `S=c1[nH]nc(-c2ccncc2)n1CC1CCCO1` (stereo not drawn), the “activity, negative = inhibition” value was -22.4%.
On to `COc1cc([N+](=O)[O-])ccc1NC(=O)CCCOc1cccc(C)c1`, for which the AC50 is 7.94 µM (active).
For `COc1ccc(C(=O)Nc2cccc(OC(=O)c3ccc(C)c(C)c3)c2)cc1`, the AC50 is 14.1 µM (active).
On the same count and under the same terms, as for `Cc1nn(-c2ccccc2)c(C)c1/C=N/NC(=O)c1cc(-c2ccc(Cl)s2)[nH]n1`, the figure is 14.1 µM (active).
As to `N#C/C(=C/c1cccc(C(F)(F)F)c1)c1nc(CCN2C(=O)c3ccccc3C2=O)cs1`, the AC50 is 12.6 µM (active).
In the case of `Cn1c(=O)c2c(nc(N3CCN(c4ccccn4)CC3)n2Cc2ccccc2Cl)n(C)c1=O`, the “activity, negative = inhibition” value was -17%.
Take `COc1ccc2c(Cl)cc(NC(=S)Nc3ccccc3)nc2c1`: the AC50 is 0.398 µM (active).
Turning to `CCc1nnc(NC(=O)CSc2nc(C3CCCCC3)nc3ccccc23)s1`, the “activity, negative = inhibition” value was -11.1%.
`COc1ccc(NC(=O)N2CC[C@@]3(CCCNC3)C2)cc1`: the “activity, negative = inhibition” value was -8.34%.
On to `Cc1noc(C)c1-c1ccc2ncnc(NCc3cccnc3)c2c1`, for which the AC50 is 0.316 µM (active).
With `CCN(CC)S(=O)(=O)c1cccc2c(N(C)C)cccc12`, the AC50 was 7.08 µM (active).
Take `CC(=O)NS(=O)(=O)c1ccc(NC(=O)NC2CCCCC2)cc1`: the “activity, negative = inhibition” value was -8.66%.
Same read-out and setting: for `CCc1ccc(N(C(=O)c2snc(C(N)=O)c2N)C(C(=O)NCCC(C)C)c2c[nH]c3ccccc23)cc1` (stereo not drawn) the value was -21.5%; for `COc1ccc(C(=O)Nc2ccc(S(=O)(=O)N3CCOCC3)cc2)cc1OC`, 7.02%; for `Cn1c(CCN2CCCCC2)nc2cc([N+](=O)[O-])ccc21`, -14.1%.
Take `O=C(O)c1c[nH]c2cc(OCc3ccccc3)ccc2c1=O`: the “activity, negative = inhibition” value was -19.1% [at 11.4 µM].
With `O=C(O)c1ccc([N+](=O)[O-])c(P(=O)(O)O)c1`, the activity, negative = inhibition was -9.8% [at 11.4 µM].
For the molecule `C[N+](C)(C)CCO`, the “activity, negative = inhibition” value was -2.79%.
Take `Cn1c(=O)c2[nH]c(CCCc3ccc([N+](=O)[O-])cc3)nc2n(C)c1=O`: the activity, negative = inhibition is -18.9% [at 11.4 µM].
With `O=c1cc(N2CCC(Cc3ccccc3)CC2)[nH]c(=O)n1C1CCCCC1`, the “activity, negative = inhibition” value was -3.97%.
Consider `Cc1ccc(S(=O)(=O)NNc2ccccc2)cc1`, for which the AC50 is 2.82 µM (active).
On to `CC(C)NCCCOc1ccc(Cl)cc1Br`, for which the half-maximal activity concentration (AC50) is 0.631 µM (active).
Regarding `CCOc1ccc(CSC(CC(=O)O)C(=O)O)cc1` (stereo not drawn), the “activity, negative = inhibition” value was -24.2%.
Take `CC(C)CN=C(N)N=C(N)N`: the activity, negative = inhibition is -9.85% [at 11.4 µM].
Consider `CC(=O)Oc1cc(C(C)C)c(OCCN(C)C)cc1C`, for which the concentration at half-maximal activity (AC50) was 3.16 µM (active).
Turning to `CCc1cccc2c(C=C(C#N)C#N)cn(CC(=O)N3CCCC3)c12`, the “activity, negative = inhibition” value is -0.488%.
As to `COc1ccc(S(=O)(=O)Nc2ccc(S(=O)(=O)N3CCCCC3)cc2)cc1C`, the “activity, negative = inhibition” value was -7.68%.
